Measurements as given in the supplement of paper PMC9446081.
± gives the standard deviation of the averaged measurements.

Columns and labels:
Assay in all cases: relative enzymatic activity vs untreated control (fraction); higher = less inhibition
Conditions in all cases: 100 µM; incubation time: 2 h at 37 C
[1] = system: DNA gyrase
Procedure: (§1)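 In vitro enzymatic inhibition assays (ProFoldin kits) for 12 purified essential E. coli enzymes or complexes, each treated with 218 active antibacterial compounds at 100 µM for 2 h at 37°C. Read-outs were fluorescence or absorbance (phosphate detection, dye binding), converted to activity via standard curves and expressed relative to untreated DMSO controls.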

[2] = molecular target: DNA helicase (UniProt P0ACB1)
Sequence of DNA helicase (P0ACB1 whole entry): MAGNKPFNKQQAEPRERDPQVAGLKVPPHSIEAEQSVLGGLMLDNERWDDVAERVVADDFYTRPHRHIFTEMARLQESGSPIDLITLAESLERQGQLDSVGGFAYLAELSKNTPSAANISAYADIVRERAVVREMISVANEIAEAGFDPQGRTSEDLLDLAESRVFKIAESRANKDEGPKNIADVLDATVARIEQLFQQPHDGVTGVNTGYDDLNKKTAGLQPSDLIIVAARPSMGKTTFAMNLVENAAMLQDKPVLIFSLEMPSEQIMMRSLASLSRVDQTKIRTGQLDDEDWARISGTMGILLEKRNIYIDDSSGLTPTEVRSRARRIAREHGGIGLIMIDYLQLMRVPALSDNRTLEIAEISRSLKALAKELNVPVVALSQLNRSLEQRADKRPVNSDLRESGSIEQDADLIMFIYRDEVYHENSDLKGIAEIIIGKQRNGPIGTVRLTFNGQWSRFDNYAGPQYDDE
Procedure: as §1

[3] = molecular target: DNA ligase (UniProt B1XA82)
Sequence of DNA ligase (B1XA82 whole entry): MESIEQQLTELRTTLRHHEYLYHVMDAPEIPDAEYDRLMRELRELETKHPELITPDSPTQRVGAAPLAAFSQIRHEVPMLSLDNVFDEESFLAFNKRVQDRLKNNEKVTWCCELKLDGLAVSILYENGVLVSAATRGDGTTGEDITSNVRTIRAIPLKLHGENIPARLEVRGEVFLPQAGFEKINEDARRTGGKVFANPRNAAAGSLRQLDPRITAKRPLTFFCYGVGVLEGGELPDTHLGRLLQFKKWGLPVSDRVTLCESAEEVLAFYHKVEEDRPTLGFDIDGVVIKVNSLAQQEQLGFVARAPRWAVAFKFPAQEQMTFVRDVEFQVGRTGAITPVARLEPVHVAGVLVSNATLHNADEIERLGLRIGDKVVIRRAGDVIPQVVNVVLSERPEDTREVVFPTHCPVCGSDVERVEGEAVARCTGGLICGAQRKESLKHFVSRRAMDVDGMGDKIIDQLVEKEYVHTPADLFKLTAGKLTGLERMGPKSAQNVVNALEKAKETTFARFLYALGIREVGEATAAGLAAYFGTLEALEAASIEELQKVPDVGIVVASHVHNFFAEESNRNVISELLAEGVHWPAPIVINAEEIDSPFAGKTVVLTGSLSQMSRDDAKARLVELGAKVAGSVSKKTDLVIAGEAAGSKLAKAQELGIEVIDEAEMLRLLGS
Procedure: as §1

[4] = molecular target: DNA polymerase (UniProt P10443)
Sequence of DNA polymerase (P10443 whole entry): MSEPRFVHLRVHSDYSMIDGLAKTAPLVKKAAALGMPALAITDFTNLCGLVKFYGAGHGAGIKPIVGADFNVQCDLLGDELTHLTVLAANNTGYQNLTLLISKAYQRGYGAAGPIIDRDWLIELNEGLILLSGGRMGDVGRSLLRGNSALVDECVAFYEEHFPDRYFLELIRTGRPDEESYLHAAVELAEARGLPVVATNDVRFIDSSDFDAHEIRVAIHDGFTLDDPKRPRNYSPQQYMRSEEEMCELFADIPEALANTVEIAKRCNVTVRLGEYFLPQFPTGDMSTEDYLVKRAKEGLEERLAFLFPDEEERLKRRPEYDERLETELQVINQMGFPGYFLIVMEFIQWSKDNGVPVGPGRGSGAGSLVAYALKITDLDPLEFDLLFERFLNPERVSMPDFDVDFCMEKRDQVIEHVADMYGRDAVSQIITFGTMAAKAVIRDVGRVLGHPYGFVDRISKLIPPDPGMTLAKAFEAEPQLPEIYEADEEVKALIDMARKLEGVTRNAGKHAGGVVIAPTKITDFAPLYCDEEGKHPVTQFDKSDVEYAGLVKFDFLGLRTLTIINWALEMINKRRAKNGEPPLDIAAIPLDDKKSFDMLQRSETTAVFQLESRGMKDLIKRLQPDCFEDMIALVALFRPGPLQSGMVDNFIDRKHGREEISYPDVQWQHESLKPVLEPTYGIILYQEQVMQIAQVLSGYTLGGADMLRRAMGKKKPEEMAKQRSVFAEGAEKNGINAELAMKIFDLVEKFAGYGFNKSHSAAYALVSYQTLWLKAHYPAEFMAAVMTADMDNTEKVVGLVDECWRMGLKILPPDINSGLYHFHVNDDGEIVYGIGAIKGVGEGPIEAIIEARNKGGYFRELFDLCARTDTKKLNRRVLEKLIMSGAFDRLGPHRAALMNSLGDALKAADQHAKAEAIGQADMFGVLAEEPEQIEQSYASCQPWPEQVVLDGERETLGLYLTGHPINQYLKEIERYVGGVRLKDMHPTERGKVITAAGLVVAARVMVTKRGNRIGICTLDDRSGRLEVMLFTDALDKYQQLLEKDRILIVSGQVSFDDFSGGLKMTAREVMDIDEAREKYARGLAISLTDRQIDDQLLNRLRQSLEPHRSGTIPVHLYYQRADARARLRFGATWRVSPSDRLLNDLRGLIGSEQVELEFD
Procedure: as §1

[5] = molecular target: DNA primase (UniProt P0ABS7)
Sequence of DNA primase (P0ABS7 whole entry): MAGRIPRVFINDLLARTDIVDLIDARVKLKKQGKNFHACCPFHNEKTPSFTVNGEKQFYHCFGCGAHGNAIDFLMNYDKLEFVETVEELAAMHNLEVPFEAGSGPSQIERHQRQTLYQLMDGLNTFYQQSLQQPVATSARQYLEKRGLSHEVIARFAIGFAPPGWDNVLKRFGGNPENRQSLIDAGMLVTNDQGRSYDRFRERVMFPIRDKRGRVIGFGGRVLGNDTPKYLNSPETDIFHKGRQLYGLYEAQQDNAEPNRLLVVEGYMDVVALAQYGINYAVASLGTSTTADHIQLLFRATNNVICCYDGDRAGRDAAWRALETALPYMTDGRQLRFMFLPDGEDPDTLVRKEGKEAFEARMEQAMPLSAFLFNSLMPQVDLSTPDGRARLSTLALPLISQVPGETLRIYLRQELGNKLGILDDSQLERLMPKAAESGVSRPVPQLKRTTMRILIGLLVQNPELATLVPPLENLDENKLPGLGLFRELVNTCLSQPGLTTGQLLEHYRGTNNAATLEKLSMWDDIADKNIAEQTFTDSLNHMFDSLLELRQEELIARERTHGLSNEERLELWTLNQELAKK
Procedure: as §1

[6] = molecular target: GlmU (UniProt A7ZTU1)
Sequence of GlmU (A7ZTU1 whole entry, looked up): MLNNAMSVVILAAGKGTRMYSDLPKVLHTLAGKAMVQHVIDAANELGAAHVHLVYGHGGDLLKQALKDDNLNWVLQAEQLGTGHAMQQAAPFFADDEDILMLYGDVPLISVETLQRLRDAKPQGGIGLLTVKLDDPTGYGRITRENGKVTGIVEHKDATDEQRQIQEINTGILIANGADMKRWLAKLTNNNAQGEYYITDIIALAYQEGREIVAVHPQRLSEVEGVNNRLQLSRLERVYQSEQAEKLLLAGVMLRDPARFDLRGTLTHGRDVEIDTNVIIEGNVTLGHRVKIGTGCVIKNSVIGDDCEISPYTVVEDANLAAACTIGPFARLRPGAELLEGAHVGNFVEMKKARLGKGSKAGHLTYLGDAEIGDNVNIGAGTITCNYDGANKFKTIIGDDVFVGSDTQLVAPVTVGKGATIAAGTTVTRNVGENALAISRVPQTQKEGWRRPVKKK
Procedure: as §1

[7] = molecular target: Guanlyate kinase (UniProt Q0TBG1)
Sequence of Guanlyate kinase (Q0TBG1 whole entry): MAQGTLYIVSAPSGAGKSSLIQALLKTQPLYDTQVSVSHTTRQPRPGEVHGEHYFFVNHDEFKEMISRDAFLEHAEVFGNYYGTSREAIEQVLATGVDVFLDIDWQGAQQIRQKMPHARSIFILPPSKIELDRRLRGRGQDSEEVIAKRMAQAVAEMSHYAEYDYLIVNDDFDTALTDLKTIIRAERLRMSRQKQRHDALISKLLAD
Procedure: as §1

[8] = molecular target: MurA (UniProt Q3YX52)
Sequence of MurA (Q3YX52 whole entry): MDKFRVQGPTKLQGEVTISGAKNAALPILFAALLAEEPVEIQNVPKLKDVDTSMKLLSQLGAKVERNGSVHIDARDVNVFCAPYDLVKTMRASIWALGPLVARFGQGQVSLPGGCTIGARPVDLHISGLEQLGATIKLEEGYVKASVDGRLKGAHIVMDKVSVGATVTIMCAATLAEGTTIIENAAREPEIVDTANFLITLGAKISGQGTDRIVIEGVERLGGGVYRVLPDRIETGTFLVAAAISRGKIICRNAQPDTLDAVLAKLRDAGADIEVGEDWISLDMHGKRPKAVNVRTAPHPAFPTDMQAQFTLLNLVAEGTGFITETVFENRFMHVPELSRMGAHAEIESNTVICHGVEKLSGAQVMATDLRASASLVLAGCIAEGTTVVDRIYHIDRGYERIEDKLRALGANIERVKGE
Procedure: as §1

[9] = molecular target: MurC (UniProt C4ZRI6)
Sequence of MurC (C4ZRI6 whole entry, looked up): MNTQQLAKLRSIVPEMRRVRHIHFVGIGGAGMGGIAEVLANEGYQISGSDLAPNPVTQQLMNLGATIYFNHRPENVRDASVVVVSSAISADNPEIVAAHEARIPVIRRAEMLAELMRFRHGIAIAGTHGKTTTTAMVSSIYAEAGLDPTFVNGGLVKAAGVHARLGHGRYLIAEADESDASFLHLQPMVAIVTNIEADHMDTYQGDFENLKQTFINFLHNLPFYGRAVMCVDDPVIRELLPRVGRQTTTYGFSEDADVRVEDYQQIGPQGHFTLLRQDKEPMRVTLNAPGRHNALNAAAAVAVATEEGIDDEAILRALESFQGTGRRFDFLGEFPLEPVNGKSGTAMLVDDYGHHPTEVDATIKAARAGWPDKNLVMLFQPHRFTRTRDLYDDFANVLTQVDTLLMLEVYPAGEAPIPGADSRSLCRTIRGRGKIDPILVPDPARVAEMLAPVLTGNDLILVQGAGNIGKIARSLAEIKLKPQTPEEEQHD
Procedure: as §1

[10] = molecular target: T1, MurD (UniProt P14900)
T1 sequence (whole entry): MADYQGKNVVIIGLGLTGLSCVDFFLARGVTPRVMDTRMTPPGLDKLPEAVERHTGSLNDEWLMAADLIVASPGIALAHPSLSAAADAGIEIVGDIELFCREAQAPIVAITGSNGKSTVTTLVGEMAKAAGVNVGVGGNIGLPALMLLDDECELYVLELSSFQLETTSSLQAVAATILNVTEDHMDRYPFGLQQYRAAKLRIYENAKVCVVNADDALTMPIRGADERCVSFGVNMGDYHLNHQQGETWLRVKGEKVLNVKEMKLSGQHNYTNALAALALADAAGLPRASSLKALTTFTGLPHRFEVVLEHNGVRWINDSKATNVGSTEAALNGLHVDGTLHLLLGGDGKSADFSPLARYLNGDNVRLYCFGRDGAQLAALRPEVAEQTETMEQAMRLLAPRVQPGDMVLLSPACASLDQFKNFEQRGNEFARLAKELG
Procedure: as §1

[11] = molecular target: T2, MurF (UniProt P11880)
T2 sequence (whole entry): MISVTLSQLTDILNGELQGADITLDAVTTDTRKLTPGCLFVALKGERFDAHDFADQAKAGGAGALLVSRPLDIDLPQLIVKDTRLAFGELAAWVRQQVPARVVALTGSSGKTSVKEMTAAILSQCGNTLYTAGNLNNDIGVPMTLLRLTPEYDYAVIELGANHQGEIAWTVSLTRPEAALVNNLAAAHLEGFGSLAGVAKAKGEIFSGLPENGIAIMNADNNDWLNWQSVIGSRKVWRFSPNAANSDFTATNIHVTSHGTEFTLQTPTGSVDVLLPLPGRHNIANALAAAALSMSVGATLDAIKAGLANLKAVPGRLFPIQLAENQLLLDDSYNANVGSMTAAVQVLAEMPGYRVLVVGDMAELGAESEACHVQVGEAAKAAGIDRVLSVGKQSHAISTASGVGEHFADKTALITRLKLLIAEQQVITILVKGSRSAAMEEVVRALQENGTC
Procedure: as §1

[12] = system: RNA polymerase
Procedure: as §1

| SMILES | relative enzymatic activity [1] | relative enzymatic activity [2] | relative enzymatic activity [3] | relative enzymatic activity [4] | relative enzymatic activity [5] | relative enzymatic activity [6] | relative enzymatic activity [7] | relative enzymatic activity [8] | relative enzymatic activity [9] | relative enzymatic activity [10] | relative enzymatic activity [11] | relative enzymatic activity [12] |
| --- | --- | --- | --- | --- | --- | --- | --- | --- | --- | --- | --- | --- |
| N[C@@H](C(=O)N[C@@H]1C(=O)N2C(C(=O)O)=C(Cl)CS[C@H]12)c1ccccc1 | 0.759 ± 0.31 | 0.537 ± 0.076 | 1.02 ± 0.078 | 1.1 ± 0.25 | 0.801 ± 0.021 | 0.911 ± 0.035 | 0.87 ± 0.074 | 0.168 ± 0.067 | 0.902 ± 0.062 | 0.579 ± 0.39 | 0.954 ± 0.21 | 0.766 ± 0.036 |
| CN(C)c1ccc(O)c2c1CC1CC3C(N(C)C)C(O)=C(C(N)=O)C(=O)C3(O)C(O)=C1C2=O.Cl (stereo unspecified) | 0.541 ± 0.071 | 0.129 ± 0.0081 | 0.831 ± 0.21 | 0.908 ± 0.4 | 0.4515 ± 0.0044 | 0.955 ± 0.066 | 0.577 ± 0.027 | 0.0902 ± 0.0036 | 1.05 ± 0.025 | 0.602 ± 0.4 | 0.939 ± 0.18 | 0.184 ± 0.083 |
| C/C(=C\C(=O)OCCCCCCCCC(=O)O)C[C@@H]1OC[C@H](C[C@@H]2O[C@H]2[C@@H](C)[C@H](C)O)[C@@H](O)[C@H]1O | 0.849 ± 0.24 | 0.52 ± 0.098 | 0.897 ± 0.013 | 0.512 ± 0.72 | 0.807 ± 0.031 | 0.999 ± 0.045 | 1.06 ± 0.087 | 0.688 ± 0.19 | 0.891 ± 0.065 | 0.607 ± 0.43 | 1.17 ± 0.52 | 0.935 ± 0.11 |
| CC(C)(O/N=C(\C(=O)N[C@@H]1C(=O)N2C(C(=O)O)=C(C[n+]3ccccc3)CS[C@H]12)c1csc(N)n1)C(=O)O | 0.662 ± 0.56 | 0.577 ± 0.24 | 0.86 ± 0.088 | 1.1 ± 0.22 | 0.791 ± 0.01 | 1.01 ± 0.032 | 0.94 ± 0.075 | 0.0696 ± 0.019 | 1.02 ± 0.022 | 0.613 ± 0.43 | 0.935 ± 0.24 | 0.829 ± 0.16 |
| C=CC1=C(C(=O)O)N2C(=O)C(NC(=O)C(=NO)c3csc(N)n3)C2SC1 (stereo unspecified) | 0.393 ± 0.35 | 0.553 ± 0.15 | 1.19 ± 0.35 | 1.06 ± 0.12 | 0.8619 ± 0.0016 | 0.976 ± 0.068 | 0.917 ± 0.087 | 0.127 ± 0.04 | 0.997 ± 0.02 | 0.596 ± 0.39 | 0.968 ± 0.27 | 0.768 ± 0.033 |
| CC(NCCCc1cccc(C(F)(F)F)c1)c1cccc2ccccc12.Cl (stereo unspecified) | 1.09 ± 0.12 | 0.434 ± 0.07 | 1.1 ± 0.31 | 1.18 ± 0.25 | 0.676 ± 0.16 | 1.08 ± 0.17 | 1.01 ± 0.032 | 0.749 ± 0.32 | 0.985 ± 0.092 | 0.58 ± 0.37 | 0.953 ± 0.19 | 0.817 ± 0.077 |
| O=C1OCCN1N=Cc1ccc([N+](=O)[O-])o1 | 1.13 ± 0.099 | 0.454 ± 0.088 | 1.02 ± 0.015 | 1.35 ± 0.37 | 0.747 ± 0.22 | 0.974 ± 0.017 | 1.01 ± 0.042 | 0.649 ± 0.12 | 1.03 ± 0.054 | 0.565 ± 0.37 | 0.947 ± 0.16 | 0.941 ± 0.097 |
| COC1C=COC2(C)Oc3c(C)c(O)c4c(O)c(c5c(nc6cc(C)ccn65)c4c3C2=O)NC(=O)C(C)=CC=CC(C)C(O)C(C)C(O)C(C)C(OC(C)=O)C1C (stereo unspecified) | 0.733 ± 0.23 | 0.703 ± 0.32 | 1.12 ± 0.24 | 1.11 ± 0.24 | 0.8 ± 0.047 | 0.746 ± 0.032 | 0.583 ± 0.0086 | 0.423 ± 0.046 |  | 0.417 ± 0.28 | 0.788 ± 0.15 | 0.106 ± 0.0026 |
| O=C(NC(CO)C(O)c1ccc([N+](=O)[O-])cc1)C(Cl)Cl (stereo unspecified) | 1.08 ± 0.086 | 0.453 ± 0.012 | 0.947 ± 0.19 | 1.34 ± 0.4 | 0.725 ± 0.2 | 0.972 ± 0.052 | 1.04 ± 0.047 | 0.8 ± 0.18 |  | 0.548 ± 0.34 | 0.96 ± 0.2 | 0.86 ± 0.028 |
